# Experimental data published in the supplement of paper PMC10105736.
# ± gives the standard deviation of the averaged measurements.
# Key:
# Experiment in all cases: MAPPIT interaction score (arbitrary units); higher = stronger binary interaction signal, active = hit call of the paper;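 active = MAPPIT score above the 99th percentile of random reference set scores in the same batch; inactive = at or below it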
# [1] = target: CHES-1-like; conditions: MAPPIT configuration: N-C; pair source set: screen_4
# [2] = target: Mf; conditions: MAPPIT configuration: N-C; pair source set: screen_3
# [3] = target: mri; conditions: MAPPIT configuration: N-N; pair source set: screen_1
# [4] = target: CkIIalpha-i3; conditions: MAPPIT configuration: N-C; pair source set: screen_3
# [5] = target: Cdlc2; conditions: MAPPIT configuration: N-N; pair source set: Finley_Y2H
# [6] = target: Cdc50; conditions: MAPPIT configuration: N-N; pair source set: DPIM
# [7] = target: Cnb; conditions: pair source set: Lit-BM-16
# [8] = target: Cda5; conditions: MAPPIT configuration: N-N; pair source set: Lit-BS-16
# [9] = target: CG9825; conditions: MAPPIT configuration: N-C; pair source set: screen_4
# [10] = target: CSN4; conditions: MAPPIT configuration: N-C; pair source set: Lit-BM-16
# [11] = target: Cog6; conditions: MAPPIT configuration: N-N; pair source set: Finley_Y2H
# [12] = target: Caper; conditions: MAPPIT configuration: N-N; pair source set: DPIM
# [13] = target: Chd64; conditions: MAPPIT configuration: N-N; pair source set: RRS
# [14] = target: CanA1; conditions: MAPPIT configuration: N-N; pair source set: Lit-BS-16
# [15] = target: Cdc5; conditions: MAPPIT configuration: N-N; pair source set: DPIM
# [16] = target: CROT; conditions: MAPPIT configuration: N-N; pair source set: Curagen_high_conf
# [17] = target: Caf1-55; conditions: pair source set: Lit-BM-16
# [18] = target: Rph; conditions: MAPPIT configuration: N-C; pair source set: RRS
# 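Also: HEK293T cells with Epo stimulation, STAT-responsive firefly luciferase reporter, fold induction versus unstimulated cells divided by the larger fold induction of two negative controls lacking either bait or prey.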
binder,measurement,setting,value
Lasp (protein) MNKTCARCQKVVYPIEELKCLDKTWHKTCFKCTECGMTLNMKTYKGYNKMPYCEAHIPKAKATAIADTPELKRIAENTKIQSNVKYHADFEKAKGKFTQVADDPETLRIKQNTKHISNVAYHGDLEKKAAMEKQRGSAEVSDSSNESEYFSEQLAAEQFSQYAPTASPIPPAATTLHQQQQQLQHQQQQQYQQHQQQLQQQQHQHQHYLQQQQQTLPPPPIQHQQYNTAAITPTYQQLQQQQQQQQQQRAQQQQLHDPYAHYQQPQALRQQQQQQQQQQQQLLQQQAIKQASHLYPTATSQQQQMPPPQSPANPQQQALNSYNEMRSAILQNSHHPSGNSVDQYDQPQQQQHQPQQQSTNPTLVAAQQQQSHHSLLNNNASNGGISHSHHSNINNNGHGSQNQMLPPQMRRSAASVVAYDGNSKQQVAAGPGAAQNHLQQLYASPNYAAVTPSENSINVKQHASNGHMPNQQQQHVAGGSNIGKIADYDPLTDGPRVVPNAGRSSTTLVYSSEPRGNQGGNSVYPKRIGSVSDIDPANGIYGSLTAAEQAHQQQKHQQYYQQVQMMQQQEHPPQQQQMRQQPSYSSLQEKQSRQSTAMRVYRAIYDYEAQDVDEVSFREGDVIFEVESIDSGWMTGRVERTGKTGMLPANYVEQAVI,MAPPIT interaction score,[1],0.887 (inactive)
same,MAPPIT interaction score,[2],3.01 (inactive)
same,MAPPIT interaction score,[3],1.83 (inactive)
Timp (protein) MDLRKHLGLLTLLLVAVFAFYGRPADACSCMPSHPQTHFAQADYVVQLRVLRKSDTIEPGRTTYKVHIKRTYKATSEARRMLRDGRLSTPQDDAMCGINLDLGKVYIVAGRMPTLNICSYYKEYTRMTITERHGFSGGYAKATNCTVTPCFGERCFKGRNYADTCKWSPFGKCETNYSACMPHKVQTVNGVISRCRWRRTQLYRKCMSNP,MAPPIT interaction score,[4],0.0292 (inactive)
Acp62F (protein) MTDMWSLKICACLGLLLLFKPIDSMGWQGPKVDCTANGTQTECPVACPETCEYSGNGPCVKMCGAPCVCKPGYVINERIPACVLRSDCPKDVVRKEDMLLGVSNFKCFSRNYNCS,MAPPIT interaction score,[5],2.6 (inactive)
CaBP1 (protein) MRQLASILLLAFVVGSVSAFYSPSDGVVELTPSNFDREVLKDDAIWVVEFYAPWCGHCQSLVPEYKKLAKALKGVVKVGSVNADADSTLSGQFGVRGFPTIKIFGANKKSPTDYNGQRTAKAIAEAALAEVKKKVQGVLGGGGGSSSGGSGSSSGDDVIELTEDNFDKLVLNSDDIWLVEFFAPWCGHCKNLAPEWAKAAKELKGKVKLGALDATAHQSKAAEYNVRGYPTIKFFPAGSKRASDAQEYDGGRTASDIVSWASDKHVANVPAPELIEIINESTFETACEGKPLCVVSVLPHILDCDAKCRNKFLDTLRTLGEKFKQKQWGWAWAEGGQQLALEESLEVGGFGYPAMAVVNFKKMKFSVLKGSFSKDGINEFLRDISYGRGHTAPVRGAKKPAIVSVDPWDGKDGQLPTEEDIDLSDIDLDKDEL,MAPPIT interaction score,[6],0.0074 (inactive)
Cpr47Eg (protein) MKFFIAFACLLAVALANEDANVLRAEQQVNVDGFAYAVELDNSVNVQQKGDLNGEEWVVKGSQSWTSPENVPVSIQYIADANGYQVVSANPPLPTPPPIPEAIQRSLEYIAAHPPSQ,MAPPIT interaction score,[7]; MAPPIT configuration: N-C,1.11 (inactive)
same,MAPPIT interaction score,[7]; MAPPIT configuration: N-N,-0.0471 (inactive)
Cp36 (protein) MQLGLWFGILAIAATPLVSANYGPAGGHGHGHGHGQYLSGPNAGLEEYVNVASGGNQQAANQIASQAEIQPTPEEARRLGRVQAQLQALNADPNYQKLKNSEDIAESLAETNLASNIRQGKIKVVSPQFVDQHLFRSLLVPSGHNNHQVIATQPLPPIIVHQPGAPPAHVNSGPPTVVRGNPVIYKIKPSVIYQQEVINKVPTPLSLNPVYVKVYKPGKKIEAPLAPVVAPVYSQPREYSQPQGYGSAGAASSAAGAASSADGNAYGNEAPLYNSPAPYGQPNY,MAPPIT interaction score,[8],0.061 (inactive)
to (protein) MFAIAFAVVLCLLVSVDAKFPEDPKPCKYGDGECIMKLCNTLFSENSAEGDPGLNLMQLDPLKVDRMVISQGESSSPVGITLTFTDNLLYGIKDQRIVKVKGFGRDLTAKHEVKIVTKTFSLVGPYNIQGKVLILPISGTGQSNMTMVNVRAIVSFSGKPLVKNGETYLDVTDLKITMKPESSHYHFSNLFNGDKALGDNMNVFLNENSEAIYKETAKAIDRSFGKLYLGVVKGVFSKLPYAKFFADES,MAPPIT interaction score,[9],0.062 (inactive)
CG8306 (protein) MASSPITDFYAGRNVFITGATGFVGVTIVEKLLRDVPNVGTLYLLMRAKKGKSVQERLEELKKNSVFDKFKELQLQSRLSKIVPIEGDVGLEHLGISPKDRQTLIDNVNVVFHSAATLDFFQSLKETTNINLRGTRRVVELCQQIKNLDALVHVSSAYVNAYLTKVEEKLYPAPEDPEKIIQLSETLNDDALKELEPKLLKDHPNTYTFTKHLAEHEVANVASKFPCGIVRPSMITAAWKEPIPGWTISKNGPQGFFMGASKGVLRRLPLDPSIIMDYIPIDVVVNGIITTGYYVNSLQAKNGGRPADLQIFHLTSSTYKPFRFELMTDKINSYLHDYPLNSAVWYPNLRLVKSLWVFRLSAILFHFIPAIILDLVTKIGGGRPILVRLHKNVWNSLNTLEKFIFTEWHFDSKRLLALSKTLNIVDKKKFFIDIGELAWDEYFSNTILGVRQYLSKEPIKNLEKARRKDKILLGLHVALQLSFWYGVFKLIVCLTGISTAKAALVLPVLYYLFGLL,MAPPIT interaction score,[9],-0.0656 (inactive)
CSN7 (protein) MTQDMLLGNEEPSKSKETFLEKFCVLAKSSTGAALLDVIRQALEAPNVFVFGELLAEPSVLQLKDGPDSKHFETLNLFAYGTYKEYRAQPEKFIELTPAMQKKLQHLTIVSLAIKAKSIPYALLLSELEIDNVRHLEDIIIEAIYADIIHGKLFQNTRILEVDYAQGRDIPPGYTGQIVETLQAWVNSCDSVSNCIEMQIKYANAEKSKRLINKERVEQDLINLKKVLKSQTSDSDESMQIDTHGPGTSGGLGQSELRKKPSKLRNPRSAAVGLKFSK,MAPPIT interaction score,[10],1.74 (inactive)
same,MAPPIT interaction score,[11],-0.342 (inactive)
Npc2a (protein) MLRYAVIACAALVVFAGALEFSDCGSKTGKFTRVAIEGCDTTKAECILKRNTTVSFSIDFALAEEATAVKTVVHGKVLGIEMPFPLANPDACVDSGLKCPLEKDESYRYTATLPVLRSYPKVSVLVKWELQDQDGADIICVEIPAKIQ,MAPPIT interaction score,[12],-0.361 (inactive)
GstS1 (protein) MADEAQAPPAEGAPPAEGEAPPPAEGAEGAVEGGEAAPPAEPAEPIKHSYTLFYFNVKALAEPLRYLFAYGNQEYEDVRVTRDEWPALKPTMPMGQMPVLEVDGKRVHQSISMARFLAKTVGLCGATPWEDLQIDIVVDTINDFRLKIAVVSYEPEDEIKEKKLVTLNAEVIPFYLEKLEQTVKDNDGHLALGKLTWADVYFAGITDYMNYMVKRDLLEPYPALRGVVDAVNALEPIKAWIEKRPVTEV,MAPPIT interaction score,[13],0.058 (inactive)
CanB (protein) MGNETSLPMDMCSNFDADEIRRLGKRFRKLDLDNSGALSIDEFMSLPELQQNPLVQRVIDIFDADGNGEVDFKEFIQGVSQFSVRGDKLSKLRFAFRIYDMDNDGYISNGELFQVLKMMVGNNLKDTQLQQIVDKTICFADKDEDGKISFDEFCSVVGNTDIHKKMVVDV,MAPPIT interaction score,[14],-0.226 (inactive)
LTV1 (protein) MVKGKKPYIDRKKAVTFHLVHRSQHDPLVTDENAPQRVLLEAAARQQKPKDPEPPTDPAQRQEELKKFGIHFDDDYDYMQHLKKRENDVVWEFMENPNQARKQKVQDSEKPGPAPKLMLPSSVFASEFEESEGMLNKAAPQTLRLDWDPDVVAALDSDCENEELEDDFVIQAMAEGDSDDEEWDDEDGEEQSDMDFDSDDLNEDENEDELMDRLAPLMRERRFDDEEVKSRFTEYSMSSSVIRRNEQLSLLDDRFEKFYATYDDPELGDLALEDIEGNWHQKHPVVMQCFQEFKKKDKGIEYNKEWDRERIEKYRNVVEGEEDPTEELVEYEVDDPKQKKWDCESILSTYSNIYNHPKVIDEPRRSRRSSASTNPAPIQIDPKTGLPTNVLRGGVDGQLTAKALANLADESPAATGPKSLCAKSVLSTLSVLSIRPKDETHEEKKERKRLLKDYRNERRIEKKANTEAFKEEKKRQTHVKINQRTNQQGASIV,MAPPIT interaction score,[15],1.03 (inactive)
Usp30 (protein) MESEKILMAAGVTVAAVVGAFVFWGPSGSRLRQRRGQIAGLHNFGLTCFLNTLLQAMAACPQFIAWLQLYNNASPDRKSLITSMLNTLEVVNGTHATLRGDPYSPGAVLRALNALGWVIPQEEHDAHELFHVLLTCLEEEAIRPQPLGCLSDALPTDNDDNSSLAGTATPVGGFRSFSSMAAGLGASQRIGDQPNRPSSAMLTDFLNMEYDESTSLQRLVRSEAHTPDSPASVCERDGNDRLGSVLLDAVSPGTPFGFPLVSNPDSLATPMLGGERSSRPRLPQSQQQQDEGLNRRVSSSCRSLERLHRGPGRVSIWSNMMPSQVAHPFQGAMGAQIVCNGCGSKSAVRYDKFDSITLNLPPQRRTGLSLGHLLSEYITSEDLSDVKCDSCNETTTHTKSVTFAKLPACLCIHVARTVWLPTGQVCKRKDYVHFPESLSMAPYSFVQPHLNSQAGTPWGSTMSLYSSSLPMNNGVGGGEGFGTMFPKNLYRLLAVVVHSGEANSGHFVTYRRGSLRNAHRWYYTSDTIVREVSIDEVLSVPAYLLFYDRGQQRQLNLR,MAPPIT interaction score,[16],2.05 (inactive)
Caf1-55 (protein) MVDRSDNAAESFDDAVEERVINEEYKIWKKNTPFLYDLVMTHALEWPSLTAQWLPDVTKQDGKDYSVHRLILGTHTSDEQNHLLIASVQLPSEDAQFDGSHYDNEKGEFGGFGSVCGKIEIEIKINHEGEVNRARYMPQNACVIATKTPSSDVLVFDYTKHPSKPEPSGECQPDLRLRGHQKEGYGLSWNPNLNGYLLSASDDHTICLWDINATPKEHRVIDAKNIFTGHTAVVEDVAWHLLHESLFGSVADDQKLMIWDTRNNNTSKPSHTVDAHTAEVNCLSFNPYSEFILATGSADKTVALWDLRNLKLKLHSFESHKDEIFQVQWSPHNETILASSGTDRRLHVWDLSKIGEEQSTEDAEDGPPELLFIHGGHTAKISDFSWNPNEPWIICSVSEDNIMQVWQMAENVYNDEEPEIPASELETNTA,MAPPIT interaction score,[17]; MAPPIT configuration: N-C,2.19 (inactive)
same,MAPPIT interaction score,[17]; MAPPIT configuration: N-N,1.84 ± 0.68
same,MAPPIT interaction score,[18],2.27 (inactive)
